Source: PubChem (University of Kansas High Throughput Screening Laboratory)
mHTT-CaM PPI inh: mutant huntingtin-calmodulin interaction inhibitors – biochemical, AlphaScreen, primary screen; P42858; AlphaScreen His-mHTT/GST-CaM binding, luminescence; inhibition, % at 15 µM; actives 3.6% (n = 190,000); AID 1671202, 2021;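 further: 0% = both proteins with DMSO and 100% = one protein alone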
Pf apPOL inh: Pf-apPOL inhibitors, biochemical, fluorescence; actives 0.25% (n = 210,000); inhibition, % at 10 µM; Recombinant Pf-apPOL, molecular beacon fluorescence, 1.5 h; Plasmodium falciparum apicoplast DNA polymerase (apPOL); AID 1794808, 2022
Active calls of the source: *; i = inactive; x = no result given; ! = a repeat was not active. Hits are enriched below; roughly 3.5% of the tested compounds scored in any of these assays. No stated cut-off is given here; in the data, active means inhibition above about 50%; inactive means the rest.

SMILES	mHTT-CaM PPI inh	Pf apPOL inh
CCCC1CCC(C2=N/C(=C/c3cc(OC)c(OC)c(OC)c3)C(=O)O2)CC1 (stereo not drawn)	-2	1
Cc1cc(NC(=O)c2ccccc2)cc(NC(=O)c2ccccc2)c1C	-2	52*
COc1ccc(-c2c(NC(=O)CC(C)C)oc3c(C)cccc3c2=O)cc1OC	2	-10
COc1ccc(N=c2scc(-c3ccc(OC)cc3)n2CCN2CCOCC2)cc1	36	3
O=[N+]([O-])c1ncn(Cc2cccc(Br)c2)n1	-3	3
CCOc1ccccc1NC(=O)c1ccc(F)c(S(=O)(=O)NCc2cccs2)c1	3	-5
c1cncc(-c2noc(C3CCCCN3Cc3ccco3)n2)c1 (stereo not drawn)	4	2
N#CC(c1ccccc1O)N1N=C(c2ccccc2)CC1c1ccccc1 (stereo not drawn)	92*	-6
O=C(Nc1nccn(-c2ccc(Br)cc2)c1=O)c1ccccc1	-1	-1
COCCNc1nc(SCC(=O)c2ccc(O)c(O)c2)nc2ccccc12	12	-2
COc1ccccc1NC(=O)c1ccc(N2CCNC(c3ccccc3)C2)nc1 (stereo not drawn)	32	1
COc1ccc(OC)c(NC(=O)N2CC3CCCN3c3ccccc32)c1 (stereo not drawn)	83*	1
O=C(/C=C/c1ccc(-c2ccc(Cl)cc2)o1)c1ccco1	58*	-4
CN(C)C=CC(=N)SCc1c(F)cccc1Cl	x	-10
O=C1C(=Cc2ccc(Br)cc2)Oc2c1ccc1c2CN(Cc2cccnc2)CO1	83*	-31
O=C(NC(Nc1cccc(C(F)(F)F)c1)C(=O)c1ccccc1)c1cccs1 (stereo not drawn)	83*	-6
COc1ccc(-c2csc(Nc3cccnc3)n2)cc1	x	11
Cc1ccccc1N1CCN(C(C)C(=O)NCc2cccnc2)CC1 (stereo not drawn)	6	-7
COc1cccc(CN2CCc3nc(N4CCCC4)ncc3C2)c1OC	88*	4
COc1ccc(OC)c(NC(=O)c2c(NCc3ccncc3)sc3c2CCC3)c1	88*	-15
CCOc1ccc(N2COc3ccc(F)cc3C2)cc1	59*	2
Cc1ccc(S(=O)(=O)N2CCC(=O)N([C@H](COCc3cccc(C(F)(F)F)c3)Cc3ccccc3)CC2)cc1	6	-4
COc1ccc(C2C=C(c3cccc(NC(C)=O)c3)Nc3ncnn32)c(OC)c1 (stereo not drawn)	4	83*
COc1ccc2c(c1)c(CC(=O)NCc1cccnc1)c(C)n2C(=O)c1ccc(Cl)cc1	58*	-4
Cc1ccccc1CC(=O)N1CCCC1c1c(C)noc1C (stereo not drawn)	4	3
SMILES	mHTT-CaM PPI inh	Pf apPOL inh
COc1ccccc1NC(=O)N1CCCC1c1cc(C(C)C)on1 (stereo not drawn)	3	-5
COc1ccc(OC)c(NS(=O)(=O)c2ccc(NC(=O)c3ccccc3C)cc2)c1	6	6
Cc1ccc(C2CC(C(F)(F)F)n3nc(C(=O)NCCc4ccccc4)cc3N2)cc1 (stereo not drawn)	39	5
COc1cc(NC(=O)c2ccc(Cn3nc(C)c(Br)c3C)o2)cc(OC)c1OC	35	10
COc1cccc(CSc2nc3c(c(=O)[nH]2)CN(Cc2ccccc2)CC3)c1	-1	0
Cc1ccc(-c2cc(=O)n(CC(=O)Nc3ccc(C)c(C)c3)[nH]2)cc1	10	2
COc1cc(C=C2SC(=S)N(c3ccc(O)c(C(=O)O)c3)C2=O)cc(OC)c1OC	66*	-28
CCNC(=O)c1nc(N2CCCC2)c2c(C)scc2n1	26	-4
O=C1c2cccnc2C(=O)N1c1ccc(-c2ccc([N+](=O)[O-])cc2)cc1	1	-6
CCN(CC)CC(=O)N1c2ccccc2Sc2ccc(Cl)cc21	16	-4
CCN1c2cc(C)ccc2-n2cccc2C12CCN(C(=O)Nc1ccc(OC)cc1)CC2	56*	-1
Cc1c(NC(=O)c2ncn[nH]2)cccc1-c1nc2cc(Cl)ccc2o1	53*	8
COCCCNC(=O)c1cccc(C2CCCN(C(=O)Nc3ccc(Cl)cc3)C2)c1 (stereo not drawn)	-12	0
O=C(Nc1nnc(SCC(=O)N2CCCCC2)s1)NC1CCCCC1	-8	-10
COc1ccc(Nc2nc(-c3ccc(F)cc3F)cs2)cc1	4	-2
O=C(C1CCOC1)N1CCC(c2nncn2Cc2ccccc2)CC1 (stereo not drawn)	-15	4
CCC1Oc2ccc(Cl)cc2N(CC(=O)N(C)Cc2ccccc2)C1=O (stereo not drawn)	11	-13
O=C(CSc1nnc(COc2ccccc2)n1-c1ccccc1)NC1CCCCC1	6	-9
COc1ccc(C=Nc2c(-c3ccc(O)c(OC)c3)nc3ccccn23)cc1O	32	-3
Cc1sc2ccn(Cc3ccc(F)cc3)c(=O)c2c1C(=O)N1CCCCCC1	64*	3
CN(C)CCNC(=O)NCC12CC3CC(C1)CC(c1ccccc1)(C3)C2	79*	2
Cn1nc(C(=O)NCc2ccc(F)cc2)c2c1CCN(C(=O)c1cccs1)C2	0	-12
Cc1cc(C2CC(C(=O)NCc3cccnc3)CN(C(=O)NC(C)C)C2)ccc1F (stereo not drawn)	67*	0
O=C(COc1ccc(Br)cc1)Nc1ccc(N2CCCC2)cc1	7	1
O=C(NCC#CCN1CCc2ccccc2C1)c1cncc(Br)c1	-3	-4
SMILES	mHTT-CaM PPI inh	Pf apPOL inh
Cc1cc(C)cc(Nc2c(C(=O)N3CCOCC3)cnc3nc(C)ccc23)c1	0	1
Cc1ccc(=O)n(Cc2ccc(Cl)c(Cl)c2)n1	x	-10
Cc1cccc(N2CCN(C(=O)/C=C3\Sc4ccccc4NC3=O)CC2C)c1 (stereo not drawn)	28	4
Cc1ccc2cc3cc(C(=O)Nc4ccc5c(c4)OCO5)sc3nc2c1	-4	1
Cc1cccc(NC(c2cccc(O)c2)c2ccc3ccc(C)nc3c2O)n1 (stereo not drawn)	89*	-12
O=C(c1cc(F)ccc1F)N1CCC2(CC1)NC(=O)N(Cc1ccccc1Cl)C2=O	8	-4
COc1ccc(NC(NC(=O)c2cc([N+](=O)[O-])cc([N+](=O)[O-])c2)C(Cl)(Cl)Cl)cc1 (stereo not drawn)	69*	-6
Cc1ccc(C(=O)N2CCN(c3nc(CN4CCOCC4)cs3)CC2)c(C)c1	8	-2
CCOc1ccc(N=c2scc(-c3ccc(Cl)s3)n2CCCO)cc1	35	-2
Cc1ccc(NC(=O)c2ccccc2Cl)c(C)c1	-4	1
CC(=O)Nc1cc(-c2nc3ncccc3o2)ccc1Cl	5	2
O=C(Nc1ccc(S(=O)(=O)Nc2nccs2)cc1)C(Cl)Cl	7	-6
Cc1oc2ccn(Cc3ccc(F)cc3)c(=O)c2c1C(=O)N1CCCCC1	59*	1
CC12CC(NC(=O)N1CCc1ccccc1)c1ccccc1O2 (stereo not drawn)	-2	2
O=[N+]([O-])c1c(Cl)cc(O)c2c1C1C=CCC1C(c1ccccc1)N2 (stereo not drawn)	75*	3
